Measured values taken from PubChem BioAssay (NCI).
The panel holds about 83,000 compounds, 20% with a hit somewhere; the sample as a whole holds those more often.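 96-well plates, one dose, 48 hours. Percent growth reported; active if below 10.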 A number with no mark means an inactive call. Calls of active or inactive are those of the source.

Tests used:
Assay in all cases: NCI-60 one-dose screen, 48 h (100 = growth as untreated, 0 = no growth, -100 = all killed)
Settings in all cases: 10 µM unless noted
SR leukemia = test system: SR leukemia
RPMI-8226 leukemia = test system: RPMI-8226 leukemia
OVCAR-8 ovarian = test system: OVCAR-8 ovarian
OVCAR-5 ovarian = test system: OVCAR-5 ovarian
OVCAR-4 ovarian = test system: OVCAR-4 ovarian
SK-OV-3 ovarian = test system: SK-OV-3 ovarian
IGROV1 ovarian = test system: IGROV1 ovarian
OVCAR-3 ovarian = test system: OVCAR-3 ovarian
HS 578T breast = test system: HS 578T breast
NCI/ADR-RES ovarian = test system: NCI/ADR-RES ovarian

Row | SMILES | growth (SR leukemia) | growth (RPMI-8226 leukemia) | growth (OVCAR-8 ovarian) | growth (OVCAR-5 ovarian) | growth (OVCAR-4 ovarian) | growth (SK-OV-3 ovarian) | growth (IGROV1 ovarian) | growth (OVCAR-3 ovarian) | growth (HS 578T breast) | growth (NCI/ADR-RES ovarian)
1 | CCN(CC)CCNc1ccc([N+](=O)[O-])c2sc3ccccc3c(=O)c12 | 11.1% | 22.2% | 19.1% | 45% | 12% | 32.6% | -10.9% (active) | 36.7% | 20.4% | 32.8%
2 | CCCCCCCCCCCCNCCCc1ccccc1 | -34.3% (active) | 6.17% (active) | 79.3% | 81.2% | 46.5% | 103% | 75.4% | 83% | 88.6% | 75.1%
3 | CCCC[n+]1c(/C=C\c2c(OC)cc(OC)cc2OC)ccc2ccccc21 | -34.6% (active) | -25.6% (active) | -27.7% (active) | 24.3% | 9.07% (active) | -14.3% (active) | 9.69% (active) | -16.7% (active) | 16.4% | 76.8%
4 | OC(CSc1ccccc1)CN1CCN(c2ccc(Cl)cc2)CC1 (stereo not given) | 86.6% | 81.4% | 99.6% | 102% | 92.1% | 110% | 114% | 121% | 115% | 89.1%
5 | CCSc1nc2ccccc2o1 | 94.2% | 104% | 103% | 101% | 101% | 104% | 90.1% | 111% | 102% | 108%
6 | O=[N+]([O-])c1ccc(C2N(Cc3ccc(Cl)cc3)CCN2Cc2ccc(Cl)cc2)cc1 | 64.8% | 83.9% | 91% | 89.6% | 102% | 90.1% | 85.9% | 91.3% | 102% | 87.6%
7 | CC(C)(C)CC(C)(C)c1ccc(OCCOCCSC(=N)N)cc1 | -24.4% (active) | -43.6% (active) | 58.5% | 73.6% | 33% | 55.9% | 54.9% | 25.3% | 33.9% | 45.5%
8 | O=C1/C(=C/c2ccccn2)CCc2ccccc21 | 51.2% | 14.6% | 109% | 108% | 104% | 86.6% | 114% | 109% | 98.1% | 106%
9 | O=[N+]([O-])c1ccc(Oc2ccccc2Cl)c([N+](=O)[O-])c1 | 1.58% (active) | 78.4% | 93.2% | 116% | 56.4% | 99.8% | 104% | 94.1% | 77.7% | 72.7%
10 | CC(C)=C1C=C2CC[C@@H]3[C@](C)(CCC[C@@]3(C)C(=O)O)[C@H]2CC1 | 99% | 107% | 100% | 96.8% | 94.4% | 105% | 103% | 98.9% | 110% | 100%
11 | CCOc1ccc(C(C[N+](=O)[O-])Sc2ccccc2N)cc1 (stereo not given) | 4.9% (active) | 6.92% (active) | 53.5% | 81.9% | 83.1% | 72.6% | -34.9% (active) | 32.2% | 43.6% | 72.6%
12 | CN(C)CCSC1=Nc2ccc(Cl)cc2C(c2ccccc2Cl)N(C)C1 (stereo not given) | 44.1% | 50.7% | 78.8% | 88.4% | 39.4% | 72% | 41.6% | 59.9% | 24.2% | 66%
13 | c1ccc(C2NCCNC2c2ccccc2)cc1 (stereo not given) | 98.1% | 108% | 101% | 99.3% | 116% | 113% | 102% | 113% | 104% | 109%
14 | c1ccc(-c2cccc(-c3ccccn3)n2)nc1 | 7.98% (active) | 20.8% | 12% | 59% | 33.3% | 7.86% (active) | 19.3% | 28.2% | 67% | 1.8% (active)
15 | CCCCCCCCc1cc(Cl)c(O)c(Cl)c1 | 83.1% | 98.3% | 103% | 101% | 115% | 101% | 133% | 101% | 98.7% | 103%
16 | S=C=Nc1ccc(N2CCOCC2)cc1 | 71.2% | 87.8% | 102% | 97.6% | 106% | 93% | 96.9% | 109% | 99.3% | 101%
17 | O=Nc1ccc2ccccc2c1O | 60.1% | 70% | 6.45% (active) | 81.8% | 35.2% | 95% | 53.2% | 2.86% (active) | 51% | 6.37% (active)
18 | CC1=CC(=NC(=O)CBr)C=C/C1=N\S(=O)(=O)c1ccccc1 | 58.3% | 84.5% | 66.6% | 122% | 50.6% | 91.7% | -3.37% (active) | 8.58% (active) | 89.1% | 89.4%
19 | Cc1nnc(N/N=C/c2ccc([N+](=O)[O-])o2)[nH]c1=O | 8.26% (active) | 42.1% | 21.1% | -2.06% (active) | 29.4% | 10.4% | 21% | -7.14% (active) | 22% | 8.65% (active)
20 | CCCCCCCCCCCC[n+]1ccc(CCCCCCCCC)cc1 | -32% (active) | -54.6% (active) | -80.4% (active) | -16.8% (active) | -79.1% (active) | -18.9% (active) | -79.5% (active) | -85.3% (active) | -7.56% (active) | 35.8%
21 | Cc1cc(C)c(C#N)c(Sc2nc(C)c([N+](=O)[O-])c(C)c2C#N)n1 | 22.7% | 48.7% | 77.2% | 90.1% | 66.6% | 81.3% | 82.9% | 68.6% | 118% | 77.9%
22 | CCCCOS(=O)(=O)c1ccccc1 | 126% | 126% | 120% | 95.8% | 104% | 113% | 131% | 112% | 107% | 107%
23 | CCCCC(CCc1ccc([N+](=O)[O-])cc1)(C(C)=O)C(=O)OCC (stereo not given) | 63.5% | 96.2% | 104% | 105% | 89.5% | 112% | 101% | 96.4% | 92% | 104%
24 | CC(C)c1ccc(Nc2n[nH]c(=S)s2)cc1 | 101% | 108% | 102% | 119% | 104% | 106% | 106% | 98.9% | 116% | 102%
25 | COc1cc(/C=C/c2ccnc3ccccc23)cc(OC)c1OC | 7.06% (active) | 60.6% | 42.5% | 50.5% | 54.6% | 30.1% | 59.1% | 16.4% | 24.4% | -25.5% (active)
26 | CN(C)c1ccc(C(=C2C=CC(=[N+](C)C)C=C2)c2ccc(N(C)C)cc2)cc1 | -14.3% (active) | -51.8% (active) | -44.8% (active) | -34.4% (active) | -18.5% (active) | -90.9% (active) | -37.2% (active) | -91.1% (active) | 1.62% (active) | -18.8% (active)
27 | CCCCCCCCCCCCSC(=N)N | -32.1% (active) | -42.2% (active) | -60.6% (active) | 37.4% | 33.1% | 79% | -15.2% (active) | 14.4% | 92.1% | 35.6%
28 | c1csc(-c2[nH]nc3c2CCc2ccccc2-3)c1 | 105% | 81.3% | 99.1% | 24.1% | 48.5% | 98.1% | 67.2% | 28.1% | 90% | 98.7%
29 | O=C(O)c1cccc2cccc(-c3c4ccc(=O)c(O)c-4oc4c(O)c(O)ccc34)c12 | 83.6% | 123% | 100% | 97.5% | 97.4% | 90.1% | 101% | 93.5% | 99.5% | 96.7%
